# An excerpt weighted towards active compounds, which were near 18% of everything screened.
# TDP1 inh: TDP1 (human) enzyme inhibition | actives 0.28% (n = 350,000) | recombinant TDP1, AlphaScreen DNA substrate cleavage | Q9NUW8 | AID 485290 | Potency, µM (top dose mostly 130 µM), for inactives: at the top dose activity change, negative = inhibition, actives largely listed as inhibitors; note: potency is the fitted concentration of half-maximal effect; % is set by controls: 0 for no effect and ±100 for the full control effect; nearly all actives have a fitted effect of over 40% in size
# Target sequence (Q9NUW8 whole entry, looked up): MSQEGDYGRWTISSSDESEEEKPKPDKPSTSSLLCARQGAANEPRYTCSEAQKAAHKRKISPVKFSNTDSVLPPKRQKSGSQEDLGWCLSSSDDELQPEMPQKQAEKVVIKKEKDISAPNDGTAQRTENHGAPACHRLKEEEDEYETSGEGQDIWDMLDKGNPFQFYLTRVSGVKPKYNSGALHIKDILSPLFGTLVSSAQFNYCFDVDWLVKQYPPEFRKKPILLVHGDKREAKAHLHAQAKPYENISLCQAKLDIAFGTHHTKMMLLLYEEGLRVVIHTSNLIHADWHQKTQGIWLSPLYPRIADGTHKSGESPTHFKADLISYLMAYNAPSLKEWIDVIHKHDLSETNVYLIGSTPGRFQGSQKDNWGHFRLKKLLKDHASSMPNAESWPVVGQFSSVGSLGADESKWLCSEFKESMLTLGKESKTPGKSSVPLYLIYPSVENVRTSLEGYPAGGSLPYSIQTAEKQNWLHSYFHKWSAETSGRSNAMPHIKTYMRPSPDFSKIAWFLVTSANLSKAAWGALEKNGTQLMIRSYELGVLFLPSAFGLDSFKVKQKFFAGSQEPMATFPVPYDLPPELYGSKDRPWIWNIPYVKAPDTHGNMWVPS
#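 AlphaScreen read-out: signal falls as enzyme removes the 3' tyrosine-FITC from a 5'-biotinylated DNA oligo (15 nM, 5 min, RT). Enzyme was E. coli-made recombinant Tdp1 at 1 nM, exposed to compound for 15 min beforehand; beads 10 ug/ml, 10 min.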
# TGFb SMAD3 inh: inhibitors of TGF-b signaling; Potency, µM (top dose mostly 46.1 µM), inactives show at the highest dose activity, negative = inhibition, actives largely listed as inhibitors; AID 588855; HepG2 CAGA-GFP TGF-b/SMAD3 reporter, GFP fluorescence, 18 h; TGF-beta stimulated, 500 pg/mL final; actives 1.2% (n = 410,000); note: potency is the fitted concentration of half-maximal effect; % is set by controls: 0 for no effect and ±100 for the full control effect; nearly all actives have a fitted effect of over 65% in size
#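 Using HEPG2 CAGA-GFP reporter cells at 1000 cells/well, we pinned test compounds, stimulated with recombinant TGF-beta (500 pg/mL final) and measured total well GFP after 18 h.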
# HepG2 tox-1: counter-screen for TGF-b inhibitors: cytotoxicity in HepG2 cells. HepG2 CAGA-GFP viability, ATP luminescence, 18 h. Potency, µM (highest dose often 46.1 µM), for the others: at the highest dose activity change, negative = cytotoxicity, most hits filed as cytotoxic. actives 0.76% (n = 410,000). AID 588856; note: potency is the fitted concentration of half-maximal effect
#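 HepG2 CAGA-GFP cells (1000/well, DMEM with 1% FBS) received compound, then TGF-beta at 500 pg/mL final, and were incubated 18 hours at 37 degrees C. Viability was read by CellTiter-Glo luminescence. Media-only wells were set as complete cell-killing and DMSO as no toxicity.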
# DT40 TDP1 CPT: DT40-hTDP1 cell growth loss with CPT | chicken DT40 Tdp1-/-;hTDP1 cells + 20 nM CPT, ATP luminescence, 48 h | Potency, µM (series often up to 46.2 µM), inactives show top-dose activity change, negative = growth inhibition, most hits filed as inhibitors | actives 12% (n = 420,000); note: potency is the fitted concentration of half-maximal effect; % is set by controls: 0 for no effect and ±100 for the full control effect; nearly all actives have a fitted effect of over 55% in size
#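 Chicken DT40 Tdp1-/- cells stably complemented with human TDP1 were seeded at 400 cells/well in medium containing 20 nM camptothecin, exposed to pin-transferred compounds, and grown at 37 °C for at least 48 hr. Viability was read as ATP luminescence.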
# IL-1B inflam inh: inflammasome signaling inhibition, IL-1 beta readout | THP-1 LPS/ATP IL-1B secretion, AlphaLISA, 16 h; stronger effect = lower value | activity change, % at 57.5 µM | actives 4.7% (n = 360,000); in the data active = activity change below about -50%; inconclusive = mostly about -30% to -49%; note: % is set by controls: 0 for no effect and ±100 for the full control effect
#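 Secreted IL-1B measured by AlphaLISA bead assay after 16 h compound exposure of THP-1 cells; compounds (final up to 57.5 uM) added 1 h before LPS (250 ng/mL) and ATP (1.25 mM) stimulation; lower signal means less secretion.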
# DT40 TDP1 no CPT: qHTS for Inhibitors of human tyrosyl-DNA phosphodiesterase 1 (TDP1): qHTS in cells in absence of CPT. actives 15% (n = 420,000). DT40 Tdp1-/- hTDP1 cells, no CPT, ATP luminescence, 48 h. Potency, µM (top dose mostly 46.2 µM), without a hit: top-dose activity change, negative = growth inhibition, usual class: inhibitors; note: potency is the fitted concentration of half-maximal effect; % is set by controls: 0 for no effect and ±100 for the full control effect; nearly all actives have a fitted effect of over 55% in size
#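 DT40 Tdp1-/-;hTDP1 cells, no CPT (DMSO vehicle only), 400 cells/well; compounds pin-transferred; ≥48 hr, 37 °C; CellTiter-Glo 30 min RT dark, luminescence read.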
# TGFb confirm: confirmation of TGF-b signaling inhibitors in HepG2 reporter cells | shares compounds with TGFb SMAD3 inh | HepG2 CAGA-GFP TGF-b reporter, GFP fluorescence, 18 h; cells stimulated with TGF-beta, 500 pg/mL | Potency, µM (highest dose often 46.1 µM), inactives show top-dose activity, negative = inhibition, actives largely listed as inhibitors | actives 63% (n = 1,600); note: potency is the fitted concentration of half-maximal effect; % is set by controls: 0 for no effect and ±100 for the full control effect; nearly all actives have a fitted effect of over 65% in size
# HepG2 tox-2: HepG2 cytotoxicity, TGF-b inhibitor counterscreen; Potency, µM (titrated, usually from 46.1 µM), for the others: at the top dose activity, negative = cytotoxicity, hits mostly inhibitors; HepG2 CAGA-GFP viability, ATP luminescence, 18 h; cells stimulated with TGF-beta, 500 pg/mL; AID 720535; actives 27% (n = 1,600); shares compounds with TGFb SMAD3 inh; note: potency is the fitted concentration of half-maximal effect; % is set by controls: 0 for no effect and ±100 for the full control effect; nearly all actives have a fitted effect of over 70% in size
# TGFb CCL64 inh: orthogonal confirmation of TGF-b inhibitors in CCL64 cells. Potency, µM (series often up to 46.1 µM), for inactives: at the highest dose activity, negative = inhibition, hits mostly inhibitors. CCL64 CAGA-GFP reporter, TGF-b stimulated, GFP fluorescence, 18 h. actives 41% (n = 1,600). shares compounds with TGFb SMAD3 inh. AID 720536; note: potency is the fitted concentration of half-maximal effect; nearly all actives have a fitted effect of over 65% in size
# COP TGFb inh: validation of TGF-b inhibitors in HepG2 COP promoter reporter | shares compounds with TGFb SMAD3 inh | HepG2 COP-GFP TGF-b reporter, GFP fluorescence, 18 h; cells stimulated by added recombinant TGF-beta | Potency, µM (series often up to 46.1 µM), for inactives: at the top dose activity, negative = inhibition, most hits filed as inhibitors | actives 3% (n = 1,600); note: potency is the fitted concentration of half-maximal effect; nearly all actives have a fitted effect of over 70% in size
# * = called active by the depositor; i = inactive; ? = inconclusive; . = not tested or not shown; [ ] = remark or other dose. Unless noted, calls come from the whole dose curve; as a rule, active = well fitted curve in the direction sought with a large enough effect; inconclusive = small, poorly fitted or top-dose-only effect, or another doubt; inactive = no such curve, though single readings can be large; an effect the other way counts as inactive or inconclusive.
SMILES,TDP1 inh,TGFb SMAD3 inh,HepG2 tox-1,DT40 TDP1 CPT,IL-1B inflam inh,DT40 TDP1 no CPT,TGFb confirm,HepG2 tox-2,TGFb CCL64 inh,COP TGFb inh
Cc1ccccc1NC(=O)c1cc(C(=O)c2cc(Cl)ccc2O)cn(-c2ccccc2C)c1=O,6%,7.1µM*,-35%,13µM*,-8,23µM*,16µM*,?,13µM*,43%
Cc1nc2c(o1)C(=O)c1ccccc1C2=Nc1ccccc1,.,1.3µM*,1.4µM*,2.3µM*,-100*,2.1µM*,3.7µM*,4.1µM*,5.8µM*,4.1µM*
CC(=O)Nc1ccc(NC(=O)CN(C)CC(=O)Nc2ccccc2Br)cc1,-1%,2%,7%,-1%,92,-7%,.,.,.,.
COc1ccc(CCNC(=O)CSC2=NS(=O)(=O)c3ccccc3N2)cc1OC,-6%[0.505 µM],1%,-16%,?,-3,-5%,.,.,.,.
NC(=O)CC(NC(=O)Cc1ccc(Br)cc1)c1ccc(N2CCN(c3ccccn3)CC2)c([N+](=O)[O-])c1 (centres undefined),.,7.9µM*,-58%,?,29,-16%,?,?,0%,0%
Cn1c(SCC(=O)N/N=C/C=C/c2ccccc2[N+](=O)[O-])nc2ccccc21,3%,-19%,-22%,-5%,-4,-48%,.,.,.,.
CCOC(=O)C#CC(CCc1ccccc1)OS(N)(=O)=O (centres undefined),.,0.71µM*,-28%,?,-70*,?,-29%,-6%,?,-22%
O=C(Nc1ccccc1Cc1ccccc1)c1ccccc1NS(=O)(=O)c1ccc(Cl)s1,-3%,4.5µM*,-25%,4.6µM*,-26,3.7µM*,5.8µM*,10µM*,9.2µM*,80%
COc1ccc(OCC(=O)N/N=C/C(C)=C/c2ccco2)c(Br)c1,.,?,-102%,?,0,?,.,.,.,.
O=C(CN(CCc1ccccc1)S(=O)(=O)c1ccc(Cl)cc1)N/N=C/c1ccc2c(c1)OCO2,3%,?,7%,-16%,20,-12%,?,-24%,0%,-23%
Cc1cc(C)c(S(=O)(=O)NC2CC3CCC2C3)c(C)c1 (centres undefined),.,?,-30%,-28%,80,-24%,?,-2%,-17%,-5%
COc1ccc(-c2cc(C)cc3c2OC(CNC(=O)/C=C/c2ccncc2)C3)nn1 (centres undefined),.,.,.,-58%,.,?,.,.,.,.
O=C(c1ccc(Cl)cc1)c1cc([N+](=O)[O-])ccc1N1CCOCC1,5%,11µM*,12%,0.73µM*,45,0.82µM*,7.3µM*,-2%,?,-3%
Cc1nnc2n(c1=O)C(CS(=O)(=O)c1ccccc1)CS2 (centres undefined),1%,-3%,1%,2%,10,-12%,.,.,.,.
Oc1c(CN2CCOCC2)cc(COCc2ccccc2)c2cccnc12,7%,1µM*,-38%,4.6µM*,19,4.1µM*,-22%,?,8.2µM*,21%
Cc1ccc(S(=O)(=O)N2CCN(Cc3ccccc3C(F)(F)F)CC2)cc1,-12%,-28%,-23%,-9%,12,-33%,.,.,.,.
O=C(Nc1ccccc1)[C@@H]1CC=C[C@@H]2CCN(Cc3ccc(Cl)c(Cl)c3)C(=O)[C@@H]21,.,13µM*,-17%,?,?,18µM*,21µM*,?,?,47%
CCOC(=O)c1cc([N+](=O)[O-])sc1NC(=O)c1ccc(S(=O)(=O)N2CC3(C)CC2CC(C)(C)C3)cc1 (centres undefined),3%,?,6%,2.3µM*,56,2.6µM*,?,?,?,-8%
CCCOC(=O)C1=C(C)N(C)C(=O)NC1c1cc2c(cc1Br)OCO2 (centres undefined),.,-11%,-6%,-26%,?,-15%,.,.,.,.
O=C(C[C@H]1C/C=C\CC[C@H](Cc2ccc(F)cc2)C(=O)O[C@@H](c2ccccc2)CNC1=O)N[C@@H](CO)Cc1ccccc1,0%,7.1µM*,-114%,?,63,?,?,?,13µM*,25%
CCCNC(=O)C1(O)c2cc(Br)ccc2NC(=O)N1c1ccc(Cl)cc1 (centres undefined),.,-2%,1%,2%,8,12%,.,.,.,.
O=C(COc1ccccc1)Nc1ccc(-c2nnc(-c3ccco3)o2)cc1,-1%,-16%,-5%,0%,29,-7%,.,.,.,.
Cc1ccc2c(c1)CC(C)N2S(=O)(=O)c1nnc(NC(=O)c2ccccc2F)s1 (centres undefined),5%,?,-21%,-13%,.,-21%,.,.,.,.
CCOc1nc(N=C(N)N)nc2c(C)cccc12,-2%,7.9µM*,-22%,16µM*,-12,23µM*,16µM*,?,7%,27%
Cc1cccc(CCN2C(Nc3ccccc3)=NC[C@@H]2CC(C)C)c1,-4%,6.3µM*,1%,18µM*,-54*,21µM*,5.2µM*,?,?,87%
Cc1ccn(CC(=O)NC2CC(C)(C)Cc3c2cnn3-c2ccc(F)cc2)n1 (centres undefined),3%,0%,22%,1%,i,6%,.,.,.,.
O=C(Nc1nccs1)C1CC(=O)N(CCc2ccccc2)C1 (centres undefined),-4%,0%,2%,0%,3,-2%,.,.,.,.
